# Results: the supplement of paper PMC8253809
# Several values for one entry are separate records, joined by “and”; a condition that tells them apart may be missing. Equal entries are not always repeated.
# Columns and labels:
# Experiment in all cases: growth inhibition (% activity, log2 RLU normalised to DMSO / staurosporine); higher = more growth inhibition
# Details in all cases: 33 µM
# DIPGX29 = tested on: DIPGX29 (H3.3 K27M diffuse intrinsic pontine glioma line)
# How it was run: (§1)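 Approved drugs were tested in triplicate at a single final concentration of about 33 μM for 7 days at 37 °C, 5% CO2, on pHGG cell lines and H9-derived neural stem cells. Readout was CellTiter-Glo luminescence, log2-transformed and scaled per plate to % activity between solvent and positive control wells. The median over replicates gives the growth-inhibition value.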
# DIPGX37 = tested on: DIPGX37 (H3.3 K27M diffuse intrinsic pontine glioma line)
# How it was run: as §1
# DIPGX7 = tested on: DIPGX7 (H3.3 K27M diffuse intrinsic pontine glioma line)
# How it was run: as §1
# DIPGX9 = tested on: DIPGX9 (diffuse intrinsic pontine glioma line)
# How it was run: as §1
# HGGX39 = tested on: HGGX39 (paediatric high-grade glioma line)
# How it was run: as §1
# HGGX6 = tested on: HGGX6 (H3.3 G34R paediatric high-grade glioma line)
# How it was run: as §1
# HNSC = tested on: HNSC
# How it was run: as §1
# SUDIPGIV = tested on: SUDIPGIV (diffuse intrinsic pontine glioma line)
# How it was run: as §1
# SUDIPGVI = tested on: SUDIPGVI (diffuse intrinsic pontine glioma line)
# How it was run: as §1
# SUDIPGXIII = tested on: SUDIPGXIII (diffuse intrinsic pontine glioma line)
# How it was run: as §1
SMILES,growth inhibition (DIPGX29),growth inhibition (DIPGX37),growth inhibition (DIPGX7),growth inhibition (DIPGX9),growth inhibition (HGGX39),growth inhibition (HGGX6),growth inhibition (HNSC),growth inhibition (SUDIPGIV),growth inhibition (SUDIPGVI),growth inhibition (SUDIPGXIII)
CC(C(=O)O)c1ccc2c(c1)[nH]c1ccc(Cl)cc12 (stereo not given),-0.444%,-0.934%,0.549%,-0.825%,-0.747%,0.65%,-2.15%,-2.81%,-0.161%,-6.63%
C=C1[C@H](CO)[C@@H](O)C[C@@H]1n1cnc2c(=O)[nH]c(N)nc21,-0.461%,0.828%,-0.963%,1.66%,0.038%,2.68%,0.984%,-0.629%,0.432%,2.42%
CC(=O)OCC(=O)[C@H]1CC[C@H]2[C@@H]3CCC4=CC(=O)CC[C@]4(C)[C@H]3CC[C@]12C,-1.69%,-0.592%,-0.0117%,-0.0895%,1.53%,-0.537%,-2.47%,-2%,-0.651%,5.18%
CC(=O)O[C@H]1C[C@@H]2CC[C@@H]3[C@H](CC[C@@]4(C)[C@H]3C[C@H]([N+]3(C)CCCCC3)[C@@H]4OC(C)=O)[C@@]2(C)C[C@@H]1N1CCCCC1,0.923%,-0.759%,1.01%,1.13%,1.15%,-0.813%,1.96%,-0.377%,1.82%,-0.269%
Nc1nnc(-c2cccc(Cl)c2Cl)c(N)n1,-0.42%,-0.569%,-0.114%,-0.0846%,0.648%,0.473%,0.358%,-1.97%,0.284%,0.73%
Oc1ccc(OCc2ccccc2)cc1,2.78%,-1.94%,5.44%,2.61%,1.21%,1.02%,10.9%,-2.99%,-1.42%,-1.26%
CC(C)[N+]1(C)[C@@H]2CC[C@H]1C[C@@H](OC(=O)C(CO)c1ccccc1)C2 (stereo not given in full),-0.758%,3.5%,0.48%,0.945%,1.73%,2.16%,-1.56%,-0.725%,2.4%,0.743%
Nc1nc(N)nc(-c2cc(Cl)ccc2Cl)n1,-2.22%,-3.47%,-1.19%,-0.993%,-0.32%,0.13%,-4.65%,-1.63%,-0.709%,-0.715%
CN(C)CCCC1(c2ccc(F)cc2)OCc2cc(C#N)ccc21 (stereo not given),1.68%,3.31%,3.03%,1.7%,2.63%,3.21%,-0.115%,1.18%,1.71%,0.506%
CN[C@@H]1[C@H](O)[C@H](NC)[C@H]2O[C@@]3(O)C(=O)C[C@@H](C)O[C@H]3O[C@@H]2[C@H]1O,1.24%,1.47%,0.532%,2.81%,1.18%,-0.547%,3.02%,0.676%,2.4%,0.316%
NC12CC3CC(CC(C3)C1)C2,0.311%,-1.43%,0.524%,0.931%,2.31%,1.23%,-2.35%,0.117%,0.782%,-2.09%
OCCN(CCO)c1nc(N2CCCCC2)c2nc(N(CCO)CCO)nc(N3CCCCC3)c2n1,-2.31%,-0.429%,-1.26%,-0.332%,2.38%,1.04%,-0.178%,-1.52%,-2.93%,1.36%
O=c1[nH]c(=O)n([C@H]2C[C@H](O)[C@@H](CO)O2)cc1F,18.6%,6.96%,12.8%,10.7%,10.9%,14.3%,67.3%,26.2%,4.66%,6.72%
C[C@@H](O)[C@H]1C(=O)N2C(C(=O)[O-])=C(SC3Cn4cnc[n+]4C3)[C@H](C)[C@H]12 (stereo not given in full),-0.594%,-1.93%,-0.736%,0.334%,0.724%,2.31%,-1.63%,-0.792%,0.279%,1.62%
CCN(CC)CCOCCOC(=O)C(CC)(CC)c1ccccc1,7.78%,4.64%,14.3%,2.65%,9.22%,10.7%,6.61%,2.41%,4.8%,-0.0734%
CCCCC(=O)O[C@]1(C(=O)CO)[C@@H](C)C[C@H]2[C@@H]3CCC4=CC(=O)C=C[C@]4(C)[C@@]3(F)[C@@H](O)C[C@@]21C,2.95%,4.71%,0.933%,4%,3.19%,1.27%,0.754%,0.551%,2.82%,2.04%
COC(=O)[C@H](c1ccccc1Cl)N1CCc2sccc2C1,-1.33%,-0.314%,-0.551%,-0.762%,-0.681%,-0.144%,-2.08%,-1.84%,0.653%,1.29%
CC(C)(C(=O)O)c1ccc(C(O)CCCN2CCC(C(O)(c3ccccc3)c3ccccc3)CC2)cc1 (stereo not given),-0.186%,-1.1%,0.287%,0.223%,2.4%,-0.102%,3.07%,0.0574%,1.9%,-0.622%
NS(=O)(=O)c1cc2c(cc1Cl)NC(C(Cl)Cl)NS2(=O)=O (stereo not given),1.16%,4.01%,3.24%,5.41%,4.4%,5.05%,-0.78%,-3.21%,2.47%,0.0927%
OCCOCCN1CCN(C(c2ccccc2)c2ccc(Cl)cc2)CC1 (stereo not given),3.87%,0.602%,4.59%,0.403%,2.86%,3.73%,4.05%,1.02%,-1.15%,1.1%
COc1cc2nc(N3CCN(C(=O)C4COc5ccccc5O4)CC3)nc(N)c2cc1OC (stereo not given),0.458%,2.32%,1.34%,0.0132%,2.47%,1.58%,-0.951%,-3.82%,1.52%,2.13%
c1ccc2[nH]c(-c3cscn3)nc2c1,-1.25%,0.956%,-0.782%,0.56%,0.84%,1.32%,-1.65%,0.977%,1.13%,0.000357%

SMILES,growth inhibition (DIPGX29),growth inhibition (DIPGX37),growth inhibition (DIPGX7),growth inhibition (DIPGX9),growth inhibition (HGGX39),growth inhibition (HGGX6),growth inhibition (HNSC),growth inhibition (SUDIPGIV),growth inhibition (SUDIPGVI),growth inhibition (SUDIPGXIII)
O=C1CCc2cc(OCCCCc3nnnn3C3CCCCC3)ccc2N1,3.36%,2.01%,4.29%,2.35%,7.05%,2.3%,4.38%,3.38%,3.43%,1.12%
CCCC(=O)OCOC(=O)C1=C(C)NC(C)=C(C(=O)OC)C1c1cccc(Cl)c1Cl (stereo not given),2.13%,4.21%,2.32%,2.4%,4.32%,-0.314%,31.7%,2.85%,3.35%,-0.196%
CCOC(=O)C1=C[C@]2(CC)CCCN3CCc4c(n1c1ccccc41)[C@@H]32,-2.05%,0.343%,1.55%,0.728%,0.726%,-1.58%,34.5%,1.95%,0.167%,3.3%
NCCCC[C@H](N[C@@H](CCc1ccccc1)C(=O)O)C(=O)N1CCC[C@H]1C(=O)O,-0.869%,-1.25%,-0.813%,-0.846%,-1.12%,1.27%,-1.56%,-0.401%,-1.38%,-4.08%
CC[N+](CC)(CC)CCOc1cccc(OCC[N+](CC)(CC)CC)c1OCC[N+](CC)(CC)CC,2.95%,4.13%,2.35%,3.16%,2.47%,0.26%,1.9%,-0.653%,3.43%,-2.39%
CCOC(=O)N1CCC(=C2c3ccc(Cl)cc3CCc3cccnc32)CC1,2.36%,3.66%,1.58%,1.03%,1.57%,1.37%,5.38%,3.97%,1.47%,0.514%
CC[C@@H]1C(=O)OC[C@@H]1Cc1cncn1C,-0.467%,1.71%,-1.24%,-1.88%,0.217%,-0.083%,-2.25%,-1.63%,0.518%,-11.1%
N#C[C@@H]1CCCN1C(=O)CNC12CC3CC(CC(O)(C3)C1)C2,-0.11%,-0.458%,-0.508%,-1%,0.579%,-2.32%,14.2%,0.0993%,-3.27%,-3.49%
CN(C)CCOC(C)(c1ccccc1)c1ccccn1 (stereo not given),-1.53%,-0.506%,0.0494%,-1.25%,0.245%,-0.355%,-1.65%,-0.218%,-0.777%,0.1%
CCCCOc1ccc(OCCCN2CCOCC2)cc1,5.55%,2.14%,14.7%,1.12%,8.05%,7.63%,5.68%,1.4%,1.31%,1.81%
CC1CCc2cc(F)cc3c(=O)c(C(=O)O)cn1c23 (stereo not given),-0.61%,1.22%,0.338%,-0.551%,1.41%,2.29%,0.388%,-1.52%,0.839%,-18.7%
CC(C)Cc1ccc(C(C)C(=O)O)cc1 (stereo not given),0.835% and -0.392%,2.64% and 0.0742%,2.15% and 0.0236%,1.07% and 0.0197%,2.25% and -0.715%,1.92% and 1.49%,-0.67% and 0.218%,-1.49% and -4.48%,2.09% and 0.812%,-0.0501% and 0.956%
CN(C)[C@@H]1C(O)=C(C(=O)NCN2CCCC2)C(=O)[C@@]2(O)C(O)=C3C(=O)c4c(O)cccc4[C@@](C)(O)[C@H]3C[C@@H]12,-1.08%,-1.26%,-0.844%,0.66%,-0.334%,0.151%,-2.27%,0.0649%,2.48%,0.413%
CC[C@]1(O)C[C@H]2CN(CCc3c([nH]c4ccccc34)[C@@](C(=O)OC)(c3cc4c(cc3OC)N(C=O)[C@H]3[C@@](O)(C(=O)OC)[C@H](OC(C)=O)[C@]5(CC)C=CCN6CC[C@]43[C@@H]65)C2)C1,23.4%,12.5%,15.1%,22.7%,21.3%,17.5%,60.5%,35.7%,38.9%,30.9%
Oc1ncnc2[nH]ncc12,-2.33%,-1.9%,-0.64%,-2.61%,-3.77%,-3.6%,-5.63%,-3.97%,-6.47%,0.643%
COc1nc(N)nc2c1ncn2[C@@H]1O[C@H](CO)[C@@H](O)[C@@H]1O,-0.0296%,-1.39%,-1.6%,1.18%,2.74%,1%,-1.01%,0.63%,0.545%,-2.52%
CC(C)(Sc1cc(C(C)(C)C)c(O)c(C(C)(C)C)c1)Sc1cc(C(C)(C)C)c(O)c(C(C)(C)C)c1,-2%,-0.535%,-0.766%,-0.47%,-0.682%,-1.24%,1.54%,-1.38%,-2.9%,1.85%
CN(C)/N=N/c1[nH]cnc1C(N)=O,5.71%,3.55%,2.2%,3.08%,9.03%,7.4%,4.41%,12.8%,2.55%,0.947%
NC[C@H]1CC[C@H](C(=O)O)CC1,-0.318%,1.11%,0.868%,1.09%,2.3%,0.25%,-0.348%,-1.18%,0.626%,-0.00541%
NCCS,-2.8%,-1.3%,-0.687%,-1.29%,-2.78%,-3.18%,0.969%,-2.89%,-5.68%,0.354%
COc1ccccc1OCCNCC(O)COc1cccc2[nH]c3ccccc3c12 (stereo not given),6.61%,2.55%,3.4%,3.73%,5.74%,4.11%,7.57%,1.9%,5.96%,2.05%
